Screening results deposited in PubChem BioAssay by several laboratories.
Only a sample is shown.
Insulin prom up – MIN6 insulin promoter up-regulation; MIN6 insulin promoter-GFP reporter, high-content imaging; stronger effect = higher value; z-score at 5 µM; 190,000 compounds, 0.3% hits;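 active means z-score above 3 at 5 µM with at least 500 cells counted in the well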
INS promoter inh – TRM-6 insulin promoter activity inhibition | TRM-6 cells (human fetal islet line), insulin promoter-eGFP reporter, imaging; reporter expression induced with tamoxifen | inhibition, % at 2 µM | 130,000 compounds, 0.9% hits;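 active means inhibition above the mean plus 3 SD, with well images judged a real hit on visual review, cut at about 60% in these data, passing the limit was not always enough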
RAM inhibit – yeast RAM network inhibition. S. cerevisiae dse1pr::URA3 reporter, 5-FOA growth OD615, 2 d; analog-sensitive cbk1-as2 kinase mutant strain. inhibition, % at 50 µM. 190,000 compounds, 1.8% hits. AID 868;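 active means inhibition above a set limit, 3 SD over mean compound inhibition, cut at about 8.4% in these data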;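 further: 0% = DMSO-only wells with no growth and 100% = 10 µM 1-NA-PP1 full growth; inhibition rescues growth on 5-FOA so higher OD means more RAM inhibition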
* = called active by the depositor; . = not tested or not shown.

SMILES | Insulin prom up | INS promoter inh | RAM inhibit
C=CCc1cc(C=O)cc(OCC)c1O | 1.4 | . | 0
CCCS(=O)(=O)N1CCN(Cc2c[nH]c3ccccc23)CC1 | 0.06 | . | 1
CCOC(=O)C1(CCOC)CCN(Cc2ccc(C3CCCCO3)s2)CC1 (stereo not given) | -0.21 | . | -1
C=CCn1c(C)cc(C(=O)COC(=O)/C=C/c2ccc(OC)cc2)c1C | -0.78 | 57 | 8
CC(C)N=C1NN=C(c2ccc(Cl)c(Cl)c2)CS1 | 0.66 | -24 | 1
